# Screening data as filed in PubChem.
# Pol kappa inh-1 = inhibitors of human DNA polymerase kappa; Q9UBT6; purified Pol kappa, fluorescent DNA synthesis assay, 10 min; Potency, µM (top dose mostly 107 µM), for the others: at the highest dose activity, negative = inhibition, usual class: inhibitors; 400,000 tested, 0.53% active; AID 588579; also: potency is read from the fitted curve at half-maximal effect; % is scaled to controls: 0 for no effect and ±100 for the full control effect
#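 Activity was followed as the change in fluorescence between reads at 0 and 10 min after starting the reaction with 50 nM substrate. Beforehand, 10 nM polymerase had been preincubated with compound for 15 min at room temperature.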
# POLB inh = DNA polymerase beta (human) inhibition | Pol beta primer extension/strand displacement, fluorescence kinetic | Potency, µM (series often up to 114 µM), for inactives: top-dose activity change, negative = inhibition, hits mostly inhibitors | 340,000 tested, 1.3% active; also: potency is read from the fitted curve at half-maximal effect; % is scaled to controls: 0 for no effect and ±100 for the full control effect
#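 Kinetic readout of DNA synthesis with strand displacement by Pol beta. Compound and 10 nM enzyme sit 15 min at room temperature; 50 nM substrate starts the reaction, read immediately and at 10 min.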
# POLI inh = blocks human DNA polymerase iota activity. Q9UNA4. Potency, µM (series often up to 115 µM), inactives show at the top dose activity, negative = inhibition, most hits filed as inhibitors. 390,000 tested, 1% active. Pol iota fluorescent replication assay, 10 min; also: potency is read from the fitted curve at half-maximal effect
#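 Pol iota at 10 nM preincubated 15 min with compounds at room temperature; reaction started with fluorescent substrate, 50 nM final. Fluorescence read kinetically at 0 and 10 min; buffer-only wells as negative control.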
# Pol eta inh-1 = inhibitors of human DNA polymerase eta; Q9Y253; recombinant Pol eta, fluorescent DNA replication assay; Potency, µM (series often up to 114 µM), for the others: at the highest dose activity change, negative = inhibition, usual class: inhibitors; 390,000 tested, 1.2% active; also: potency is read from the fitted curve at half-maximal effect; % is scaled to controls: 0 for no effect and ±100 for the full control effect
#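 Fluorescent replication assay: 50 nM final substrate added after a 15 min room-temperature compound preincubation with 10 nM enzyme. Signal taken at 0 min and again at 10 min.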
# PI4K2A inh = inhibitors of human PI4K2A. 420,000 tested, 0.13% active. activity change, negative = inhibition, % at 76.9 µM. Q9BTU6. purified PI4K2A, ADP-Glo luminescence, 1 h; active compounds read low; in the data active = activity change below about -50%; inconclusive = mostly about -30% to -49%;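 also: -100% = wells without enzyme as full effect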
# Target sequence (Q9BTU6 whole entry, looked up): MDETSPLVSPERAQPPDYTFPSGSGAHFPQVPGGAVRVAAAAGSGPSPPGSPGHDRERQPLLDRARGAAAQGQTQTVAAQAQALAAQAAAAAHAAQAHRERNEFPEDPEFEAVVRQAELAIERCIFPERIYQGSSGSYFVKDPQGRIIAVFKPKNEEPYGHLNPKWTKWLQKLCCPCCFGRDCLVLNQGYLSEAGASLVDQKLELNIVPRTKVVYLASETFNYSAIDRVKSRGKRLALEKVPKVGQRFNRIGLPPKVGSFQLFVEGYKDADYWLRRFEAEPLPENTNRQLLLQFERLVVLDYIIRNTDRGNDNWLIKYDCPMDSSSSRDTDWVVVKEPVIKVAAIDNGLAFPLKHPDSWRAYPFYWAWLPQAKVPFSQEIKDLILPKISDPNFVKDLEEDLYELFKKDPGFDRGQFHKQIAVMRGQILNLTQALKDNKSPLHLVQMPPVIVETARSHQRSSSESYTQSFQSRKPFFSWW
#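 In this quantitative HTS, ADP production by PI4K2A was quantified luminescently after 1 h at ambient temperature; 100 microM adenosine served as plate-quality control.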
# PI5P4Ka inh = PI5P4K alpha (human) kinase inhibition; P48426; PI5P4Kalpha enzyme, ADP-Glo luminescence, 60 min; active compounds read low; max response, %; 330,000 tested, 1.2% active; active = max response of -50% or lower; inconclusive = between -30% and -50%; inactive = -30% or higher; also: value at the top dose of about 77 µM; % is scaled to controls: 0 for no effect and ±100 for the full control effect
#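 qHTS, 1536-well: enzyme/substrate mix, compound by pin tool, 5 microM ATP final; RT 60 min; ADP-Glo reagents 1 (45 min) then 2 (30 min); luminescence.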
# GALK inh confirm = galactokinase (human) inhibition, confirmation; shares compounds with Pol eta inh-1; purified GALK, Kinase-Glo ATP depletion luminescence; Potency, µM (top dose mostly 115 µM), inactives show at the highest dose activity, negative = inhibition, hits mostly inhibitors; 150 tested, 70% active; AID 2015
# GALK redox cs = counter-screen for GALK inhibitors: redox cycling H2O2 generation | AID 2035 | 150 tested, 40% active | Phenol red-HRP H2O2 redox cycling, absorbance 600 nm | shares compounds with Pol eta inh-1 | Potency, µM (titrated, usually from 115 µM), inactives show at the top dose activity change, negative = H2O2 signal, usual class: inhibitors
# HEK293 viability = reduces HEK-293 cell viability in GALK counter-screen | shares compounds with Pol eta inh-1 | Potency, µM (doses to about 46.1 µM), without a hit: at the top dose activity change, negative = cytotoxicity, actives largely listed as inhibitors | HEK-293 viability, ATP luminescence (CellTiter-Glo), 24/48 h | 170 tested, 10% active; also: potency is read from the fitted curve at half-maximal effect; % is scaled to controls: 0 for no effect and ±100 for the full control effect
# Pol kappa inh-2 = confirmation of human DNA polymerase kappa inhibitors; shares compounds with Pol eta inh-1; purified Pol-kappa, fluorescent strand-displacement substrate; Potency, µM, hits mostly inhibitors; 920 tested, 76% active; also: potency is read from the fitted curve at half-maximal effect
# Pol eta inh-2 = confirmation of human DNA polymerase eta inhibitors. shares compounds with Pol eta inh-1. Pol eta primer extension, TAMRA/BHQ fluorescence, 10 min. Potency, µM, hits mostly inhibitors. 2,600 tested, 64% active. AID 720502; also: potency is read from the fitted curve at half-maximal effect
# * marks the source's active call; other numbers are inactive results; ? = inconclusive; . = no result shown; [ ] = dose if it differs, or a comment. Only some compounds are listed: those with a hit (about 2.8% of all), similar ones and a draw of the others. Unless noted, calls follow the shape of the dose curve; as a rule, active = well fitted curve in the direction sought with a large enough effect; inconclusive = small, poorly fitted or top-dose-only effect, or another doubt; inactive = no such curve, though single readings can be large; an effect the other way counts as inactive or inconclusive.
SMILES,Pol kappa inh-1,POLB inh,POLI inh,Pol eta inh-1,PI4K2A inh,PI5P4Ka inh,Pol eta inh-2,others
Cc1cc(C)cc(NC(=O)COC(=O)[C@@H](NC(=O)c2ccco2)C(C)C)c1,5%,3%,53%,-20%,5,5,.,
CCOc1ccc(C(=O)NCCSc2c(C)[nH]c3ccccc23)cc1OCC,-7%,-20%,9%,-27%,4,.,.,
CCN(CC)c1ccc(N)cc1,2%,.,69%,-19%,0,-6,.,
Cc1ccn2cc(CC(=O)O)nc2c1,?,13µM*,?,14µM*,0,-1,67*,
O=C(CCS(=O)(=O)c1ccc(Br)cc1)Nc1ccc(Cl)c(C(F)(F)F)c1,-25%,4%,23%,?,-2,.,?,Pol kappa inh-2=19*
CC(C)C[C@H](NC(=O)[C@H](Cc1ccccc1)NC(=O)c1cnccn1)B(O)O,.,.,.,.,3,.,.,
CCN(Cc1ccccc1)C(=O)Cn1ncc2c(=O)oc3ccc(C)cc3c21,-2%,29%,50%,-20%,0,.,.,
CCCN1C(=O)/C(=C/c2ccco2)SC1=Nc1ccc(OC)cc1,-22%,-13%,-13%,-22%,-11,-2,.,
O=C(N/N=C/C=C/c1ccccc1)c1cccnc1,1%,8%,5%,-5%,5,2,.,
CCOC(=O)c1c(C)[nH]c(C)c1C(=O)COC(=O)c1cccc(S(=O)(=O)NC)c1,-13%,1%,37%,-11%,-1,3,.,
O=S(=O)(Nc1nc(-c2ccco2)c(-c2ccco2)s1)c1ccc(F)cc1F,.,.,.,28µM*,-2,?,?,Pol kappa inh-2=?
O=C(Nc1nc2ccccc2s1)C1CCN(S(=O)(=O)c2cc([N+](=O)[O-])ccc2Cl)CC1,?,?,?,40µM*,-9,?,?,Pol kappa inh-2=?
CC(=O)Nc1ccc(/C=C/c2ccnc3ccccc23)cc1[N+](=O)[O-],-13%,.,16%,.,.,.,.,
CC1=C(C#N)C(=O)NC(=O)/C1=C\c1ccc(-c2cc(C)c(C)cc2[N+](=O)[O-])o1,?,?,?,?,-10,-65*,?,Pol kappa inh-2=?
O=C1C=C(N(CCO)Cc2ccccc2)c2ccccc2C1=O,-13%,-17%,4.5µM*,20µM*,?,-9,.,GALK inh confirm=12µM*;GALK redox cs=6µM*;HEK293 viability=-2%
S=c1[nH]nc(-c2ccco2)n1/N=C/C=C/c1ccco1,79µM*,35µM*,11µM*,28µM*,-14,-69*,85*,
CCN(CC)Cc1c(O)c(Cl)cc2c(C)cc(=O)oc12,89µM*,10µM*,?,20µM*,3,?,?,
